In PubChem BioAssay AID430 (Sanford-Burnham Center for Chemical Genomics, 2006):
The whole screen tested about 63,000 compounds, of which about 1,100 (1.7%) were called active. This is one part of a sample in which actives are shown more often than they occur. Results with a measured potency or affinity are listed apart. A number with no mark means an inactive call. Cut-off read from the data, not from the text of the source: active = cytotoxicity above about 50%; inactive = the rest.

Test: cytotoxicity in HPDE-C7 cells, cell-based, fluorescence, HTS (AID 430);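 note: cells exposed to compound for 48 hours before viability readout; 0% = vehicle and 100% = reference cytotoxic drug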
Settings: HPDE-C7 pancreatic duct cells viability, at 10 µM, active compounds read high
`CC(CN1CCOCC1)OC(=O)c1ccc2c(c1)OCCO2` (stereo not given) showed a cytotoxicity of 4.5%. `Cc1c(C(=O)Nc2ccccc2Cl)oc2ccc(S(=O)(=O)N3CCC4(CC3)OCCO4)cc12` gave a cytotoxicity of 22.3%. For `COC(=O)c1ccc(C)c(NS(=O)(=O)c2ccc3c(c2)OCCO3)c1`, the cytotoxicity was 62.8% (active). In the case of `CCc1ccc(-c2nc(C(N)=O)c3[nH]c(=O)n(-c4ccccc4OC)c3n2)cc1`, the cytotoxicity was 52.3% (active). `Cc1ccc(C)c(N2CCN(C(=O)C3CCN(c4nc(C)cc(C)n4)CC3)CC2)c1` showed a cytotoxicity of 11.3%. In the case of `CC(=O)N1CCN(C(=O)COc2ccc(Br)cc2)CC1`, the cytotoxicity was 4.1%. Work on `Cc1nc2c(C(=O)O)cnn2c(C)c1Cc1ccccc1F` yielded a cytotoxicity of -26.4%. `Oc1ccc(CNc2ccccc2F)c2cccnc12` showed a cytotoxicity of -4.7%. With `Nc1c(S(=O)(=O)c2cccs2)c2nc3ccccc3nc2n1Cc1cccs1` the cytotoxicity was -1.9%. `CSCCC(NC(=O)c1ccccc1)C(=O)NCc1ccco1` (stereo not given) gave a cytotoxicity of -8.6%. In the case of `COc1ccc(C2=NOC(C(=O)NCc3ccc(F)cc3)C2)cc1` (stereo not given), the cytotoxicity was 63.5% (active). For `Cn1cccc1C(=O)OCc1cc(Cl)cc2c1OCOC2`, the cytotoxicity was 1.1%. With `COc1ccc(OCC(=O)N(C)Cc2ccccc2)cc1` the cytotoxicity was -16.7%. For `Cc1cc(NCCCN)nc(-c2ccccc2O)n1`, the cytotoxicity was 16.4%. `Cc1ccc(Cn2c(=O)c3ccccc3n3c(CCC(=O)O)nnc23)cc1` gave a cytotoxicity of 23%. For `N#Cc1c(-c2ccccc2)nc(SCc2nc(N)nc(N3CCCCC3)n2)[nH]c1=O`, the cytotoxicity was 9.2%. For `CCc1nnc(NC(=O)c2cccc(C(=O)Nc3nnc(CC)s3)n2)s1`, the cytotoxicity was 52.5% (active). For `COc1cc(NC(=O)Nc2cccc(Cl)c2)c(OC)cc1NC(=O)CN1CCCCC1`, the cytotoxicity was 83.1% (active). In the case of `COC(=O)c1ccc(OCC(=O)Nc2nn(-c3ccccc3)nc2C(N)=O)cc1`, the cytotoxicity was 51.8% (active). Work on `CN(CC(=O)NCc1cccs1)S(=O)(=O)c1cccc2cccnc12` yielded a cytotoxicity of -9.8%. With `Cc1cc2c(c(=O)o1)C1(C(=O)N(C)c3ccccc31)C(C#N)=C(N)O2` (stereo not given) the cytotoxicity was -8.3%. Molecule `Cn1c2c(c(=O)n(C)c1=O)C(NC(=O)c1ccco1)(C(F)(F)F)C(=O)N2` (stereo not given) has a cytotoxicity of -22.3%. In the case of `Cc1ncoc1C(=O)Nc1ccc(Oc2ccccc2)cc1`, the cytotoxicity was -20.9%. With `CC(C)NS(=O)(=O)c1ccc(CCC(=O)O)cc1` the cytotoxicity was -5.7%. For `CC(=O)Nc1ccc(S(=O)(=O)N(CC(=O)O)Cc2ccccc2)cc1`, the cytotoxicity was -8.5%. Molecule `COc1ccc(OC)c(NC(=O)CN(c2ccc(C)cc2)S(=O)(=O)c2c(C)noc2C)c1` has a cytotoxicity of 4.3%. Molecule `Cc1cc2c(c(N3CCOCC3)n1)C(=O)OC2` has a cytotoxicity of -1.9%. With `CN(Cc1cccs1)C(=O)COc1ccc(-c2nnco2)cc1` the cytotoxicity was -5.5%. In the case of `O=C(CSc1nc2sc3c(c2c(=O)n1-c1ccccc1)CCCC3)NCc1ccco1`, the cytotoxicity was 85.6% (active). In the case of `c1ccc(OCc2nn3c(Cn4nnc5ccccc54)nnc3s2)cc1`, the cytotoxicity was -15.5%. For `Cc1cnc(C(=O)Nc2ccc(N3CCOCC3)cc2)cn1`, the cytotoxicity was 1.3%. Molecule `CCOc1cccc(C(=O)Nc2ccc(N3CCN(S(C)(=O)=O)CC3)cc2)c1` has a cytotoxicity of -6.2%. Molecule `CC(=O)Oc1cc2c(C(C)=O)coc2c2ccccc12` has a cytotoxicity of 4.5%. Work on `COc1ccc(C(=O)Nc2nc3ccccc3[nH]2)cc1OC` yielded a cytotoxicity of -5.6%. With `CN(C)c1ccc2c(c1)OC(N)=C(C#N)C2c1cccc(F)c1` (stereo not given) the cytotoxicity was 62.6% (active). `COc1cc(C(=O)Nc2ccccn2)cc(OC)c1OC` gave a cytotoxicity of 5.4%. With `CCCCCCOC(=O)C(C#N)c1nc2ccccc2nc1N1CCCCC1` (stereo not given) the cytotoxicity was -47.4%. `CCN(CC)c1ccc(NC(=O)c2c(OC)cccc2OC)c(C)c1` gave a cytotoxicity of 0.4%. With `COc1ccc2[nH]c(=O)c(CN(C(=O)c3ccccn3)C3CCCCC3)cc2c1` the cytotoxicity was -30.2%. Molecule `Cc1nn(C)c(C)c1CNC(=O)c1nn2c(c1Cl)NC(c1cccs1)CC2C(F)(F)F` (stereo not given) has a cytotoxicity of -0.2%. Molecule `O=C(Oc1cc2oc(=O)c3c(c2cc1Cl)CCCC3)c1ccco1` has a cytotoxicity of -3.8%. In the case of `CN1CCN(c2ccccc2NC(=O)Cc2cn(C)c3ccccc23)CC1`, the cytotoxicity was -5.4%. Work on `Nc1nnnn1/N=C/c1cccc(Oc2ccccc2)c1` yielded a cytotoxicity of -9.6%. For `CCOC(=O)CSC1=C(C#N)C(c2ccccc2OC)CC(=O)N1` (stereo not given), the cytotoxicity was 54.9% (active). Molecule `O=C(COc1ccc(Cl)cc1Cl)NCCCn1ccnc1` has a cytotoxicity of -3.9%. For `CCC(=NCCc1ccccc1)C1=C(O)CCC1=O`, the cytotoxicity was 9.7%. Molecule `O=C(Nc1nnc(-c2cccs2)o1)c1cccc(F)c1` has a cytotoxicity of 41.3%. With `COC(=O)c1ccc2c(=O)n(Cc3ccc4c(c3)OCO4)c(SCC(=O)N3CCCC3)nc2c1` the cytotoxicity was 52.3% (active). `COc1cccc(-c2nc(N3CCCCC3)c3ccccc3n2)c1O` showed a cytotoxicity of -7.5%. In the case of `COc1cccc(-c2nc(=S)c3c(n2Cc2ccco2)CCCC3)c1`, the cytotoxicity was -22.8%.
